AHR activator: AHR activators, primary screen, cell-based, luminescence, luciferase reporter, human. AHR-responsive luciferase reporter cells. activation, % at 5 µM. actives 2.5% (n = 320,000); in the data active = activation above about 47%
Target sequence (P35869 whole entry, looked up): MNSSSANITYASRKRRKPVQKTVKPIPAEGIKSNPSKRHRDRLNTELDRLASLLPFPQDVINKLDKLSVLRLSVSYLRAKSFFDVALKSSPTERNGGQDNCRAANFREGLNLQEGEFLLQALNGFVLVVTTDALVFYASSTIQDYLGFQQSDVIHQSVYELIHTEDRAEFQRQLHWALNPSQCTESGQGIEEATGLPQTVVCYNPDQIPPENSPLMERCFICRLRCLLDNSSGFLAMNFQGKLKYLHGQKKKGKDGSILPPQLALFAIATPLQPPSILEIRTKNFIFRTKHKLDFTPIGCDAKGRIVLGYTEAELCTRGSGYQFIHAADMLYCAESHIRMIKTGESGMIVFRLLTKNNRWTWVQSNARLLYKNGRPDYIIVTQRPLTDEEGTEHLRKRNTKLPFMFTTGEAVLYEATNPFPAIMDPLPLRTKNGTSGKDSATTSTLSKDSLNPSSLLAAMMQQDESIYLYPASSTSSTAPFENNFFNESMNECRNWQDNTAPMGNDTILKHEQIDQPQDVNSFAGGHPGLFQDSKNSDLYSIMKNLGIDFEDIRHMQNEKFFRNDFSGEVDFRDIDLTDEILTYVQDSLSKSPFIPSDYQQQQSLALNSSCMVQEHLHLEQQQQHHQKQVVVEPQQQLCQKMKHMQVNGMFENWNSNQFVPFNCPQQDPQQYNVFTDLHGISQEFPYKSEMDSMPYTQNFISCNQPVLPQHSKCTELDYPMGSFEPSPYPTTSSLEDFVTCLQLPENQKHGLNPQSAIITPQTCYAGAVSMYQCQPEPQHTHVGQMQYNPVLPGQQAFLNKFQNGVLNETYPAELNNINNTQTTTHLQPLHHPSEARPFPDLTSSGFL
Cardio protect: cardioprotection against H2O2-induced cell death, primary screen, uHTS, H9c2 cells, ATPLite luminescence. protection from H2O2 cell death, % at 20 µM. AID 588492, 2011. H9c2 cardiomyocytes, H2O2 injury protection, 2 h. actives 0.63% (n = 360,000);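 active = compounds giving at least 50% protection of heart cells from peroxide-induced death in the single-dose screen, raw or plate-pattern-corrected value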
AI-2 QS mod: Vibrio harveyi AI-2 quorum sensing modulators, primary screen, JMH597 strain, luminescence/OD600 ratio; activity change, % at 7.5 µM; actives 0.4% (n = 300,000); Vibrio harveyi JMH597 AI-2 luminescence/OD600 ratio, 9 h; hits give low values; strain lacks LuxN and CqsS sensors; 0 = neutral-control median; AID 2094, 2009; in the data active = activity change below about -75%, passing the limit was not always enough;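 also: luminescence divided by OD600 gain over 9 h not by final OD600 alone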
NR3A LBD binder: binders of NR3A ligand-binding domain, primary screen, biophysical, differential scanning fluorimetry, uHTS. Glutamate receptor ionotropic, NMDA 3A (GRIN3A) ligand-binding domain. NR3A LBD differential scanning fluorimetry, Tm shift; 0% = protein alone, 100% = glycine-bound protein. Tm shift relative to glycine control, % at 25 µM. actives 2.5% (n = 340,000). AID 1259313, 2017;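 active = melting temperature shift of at least 10% of the positive control shift, at one fixed dose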
SUMO Mot1 rescue: yeast Mot1-301 growth rescue at high temperature, primary screen, SUMOylation pathway inhibitor project, S. cerevisiae, ATP luminescence, 38.5C; growth rescue, % at 18.8 µM; S. cerevisiae Mot1-301 growth rescue; percent above DMSO median, 100 means doubled; actives 1% (n = 320,000);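 active = every valid replicate shows activation above 250% relative to neutral control wells; inactive = the rest, any valid replicate at or below 250%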
NTR1 ag: agonists of human NTR1, primary screen, imaging, U2OS cells, beta-arrestin-GFP, high content; Neurotensin receptor type 1 (Homo sapiens), P30989; NTR1-U2OS beta-arrestin-GFP spot imaging, agonist mode; activation, % at 20 µM; actives 0.17% (n = 330,000); AID 493036, 2011;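 active = activation at or above 40% of the spot to cytoplasm intensity ratio, with at least 20 cells analyzed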
Yeast Mot1 SUMO: growth restoration of Mot1-301 yeast on galactose, dose response, SUMO pathway inhibitor project, whole organism, S. cerevisiae, ATP luminescence, cherry-picked samples; shares compounds with SUMO Mot1 rescue; 2,300 tested, under 10 active; growth activity, percent, % at 42 µM; S. cerevisiae Mot1-301 galactose growth, 24 h; -100 = growth of slx-deleted rescue strain; AID 493004, 2010;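 active = Signal drops as the depositor expects, and the fitted half-maximal dose is no more than ten times the top valid tested dose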;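 also: more negative values mean stronger growth rescue toward the control strain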
Of the large screens only hits and unclear results are named; the others gave an inactive call (follow-up assays come after a bar, where shown). This is a sample that favours compounds with a hit; in the whole collection about 6.2% have one here.

CC(C)C(CC(=O)NCc1ccco1)c1ccco1 (stereo not given)	SUMO Mot1 rescue 646 | Yeast Mot1 SUMO inactive
CN(C(=S)NC1=CCS(=O)(=O)C1)C1CCCCC1	SUMO Mot1 rescue 581.0 | Yeast Mot1 SUMO inactive
CC[C@]1(c2ccccc2OC)ON(c2ccccc2C(F)(F)F)C1=O	none (no result: Cardio protect, AI-2 QS mod)
COCCn1c(SCC(=O)NCc2cccs2)nnc1-c1ccc(OC)cc1	SUMO Mot1 rescue 915.8 | Yeast Mot1 SUMO inactive
COC(=O)c1sccc1NC(=O)c1cccc(OC)c1	none
COCCCNS(=O)(=O)c1ccc(Oc2ncc(C(F)(F)F)cc2Cl)cc1	SUMO Mot1 rescue active | Yeast Mot1 SUMO inactive
Cc1ccc(S(=O)(=O)N[C@@H](Cc2ccccc2)C(=O)CCl)cc1	SUMO Mot1 rescue 607.9 | Yeast Mot1 SUMO inactive
NC(=O)C1CCN(c2nc(-c3ccccc3-c3ccccc3)cs2)CC1	none (no result: AI-2 QS mod)
CN(C)CCNC(=O)c1c(O)c2c([nH]c1=O)CCCC2	SUMO Mot1 rescue 630 | Yeast Mot1 SUMO inactive
N#Cc1ccc2[nH]c(CO)c(-c3ccccc3)c2c1	SUMO Mot1 rescue active | Yeast Mot1 SUMO inactive
COc1cc(/C=C2\SC(=Nc3ccccc3OC)NC2=O)ccc1O	none
Cc1cc(C)n(CCCNC(=O)CN(C)S(=O)(=O)c2ccc(Cl)cc2)n1	SUMO Mot1 rescue 817 | Yeast Mot1 SUMO inactive
COc1cccc(NC(=O)CN(C)C(=O)C(Sc2ccccc2)c2ccccc2)c1 (stereo not given)	none (no result: AHR activator, AI-2 QS mod, SUMO Mot1 rescue)
COc1ccc(CN2CCCCCC2)cc1	SUMO Mot1 rescue 486.7 | Yeast Mot1 SUMO inactive
CCc1nnc(NC(=O)c2cccc(S(=O)(=O)N3CCN(c4ccccc4)CC3)c2)s1	SUMO Mot1 rescue 572.0 | Yeast Mot1 SUMO inactive
CC1(C(=O)NS(=O)(=O)Cc2cccc(Cl)c2)CCN1C(=O)C1CCCCC1 (stereo not given)	none (no result: AHR activator, AI-2 QS mod, NR3A LBD binder, SUMO Mot1 rescue, NTR1 ag)
CN1CCN(c2nc(-c3ccccc3O)nc3ccccc23)CC1	none (no result: NR3A LBD binder)
O=S(=O)(NCCS(=O)(=O)N1CCN(c2ccc(F)cc2)CC1)c1ccc(F)cc1	none (no result: AHR activator, AI-2 QS mod, NR3A LBD binder, SUMO Mot1 rescue, NTR1 ag)
COc1cc(OC)c(OC)cc1CNC(=O)CCN1C(=O)c2cccc([N+](=O)[O-])c2C1=O	none
O=C(Cn1sc2ccccc2c1=O)NC12CC3CC(CC(C3)C1)C2	SUMO Mot1 rescue 387 | Yeast Mot1 SUMO inactive
COc1ccc2c(c1)OC[C@H]1[C@H]2N2C(=O)c3cc(C)ccc3NC(=O)[C@@]2(C)[C@H]1c1ccccc1	SUMO Mot1 rescue active (no result: AI-2 QS mod) | Yeast Mot1 SUMO inactive
Cc1cccc(C)c1NC(=O)C1(N(Cc2ccco2)C(=O)CC2NC(=O)NC2=O)CCCCC1 (stereo not given)	SUMO Mot1 rescue 413.5 | Yeast Mot1 SUMO inactive
O=C1OC(c2ccc(F)cc2)=C/C1=C\c1ccc([N+](=O)[O-])o1	none (no result: Cardio protect, NR3A LBD binder)
COc1ccccc1C(=O)NCC(=O)N1CCN(S(=O)(=O)c2ccccc2C(F)(F)F)CC1	none (no result: AI-2 QS mod)
C=CCNc1ncnc2c1ncn2[C@H]1CN(Cc2ccc(F)cc2)C[C@@H](CO)O1	none (no result: AHR activator, AI-2 QS mod, NR3A LBD binder, SUMO Mot1 rescue, NTR1 ag)
O=C(CSc1nc(-c2ccccc2)nc2ccc(F)cc12)Nc1cccc(C(=O)O)c1	NR3A LBD binder 12.4, SUMO Mot1 rescue 534.6 | Yeast Mot1 SUMO inactive
CCOc1ccccc1N1CCN(C(=O)Nc2ccc(Cl)c(Cl)c2)CC1	none (no result: Cardio protect, NR3A LBD binder)
CCN1C(=NCC(C)C)N[C@@H](c2cccc(C(F)(F)F)c2)C(C(=O)OC)=C1C	SUMO Mot1 rescue 779.0 | Yeast Mot1 SUMO inactive
CN(C)C1(CNC(=O)C2CCN(S(=O)(=O)c3c(Cl)cccc3Cl)CC2)CCCCC1	none
CCCCN(C(=O)C1=COCCO1)c1c(N)n(Cc2ccccc2)c(=O)[nH]c1=O	SUMO Mot1 rescue 521.3 (no result: AI-2 QS mod) | Yeast Mot1 SUMO inactive
O=C(O)c1c(C(=O)O)c(-c2ccc(F)cc2)n2c1CCC2	SUMO Mot1 rescue 498.6 | Yeast Mot1 SUMO inactive
Cc1nnc(NC(=O)c2ccc(-c3cccc(C(F)(F)F)c3)o2)s1	SUMO Mot1 rescue active (no result: AI-2 QS mod) | Yeast Mot1 SUMO inactive
CCCC(O)(c1ccc(Br)cc1)C(CN1CCOCC1)c1ccc(Cl)cc1 (stereo not given)	SUMO Mot1 rescue 555 | Yeast Mot1 SUMO inactive
Cc1ccc(S(=O)(=O)N2CCOCC2)cc1C(=O)NC1CCSc2ccccc21 (stereo not given)	none
O=C(Nc1ccc(N2CCOCC2)cc1N1CCOCC1)c1cccc([N+](=O)[O-])c1	none
Cc1nc(N/N=C\c2ccc3c(c2)OCO3)sc1C	AHR activator 74.8, SUMO Mot1 rescue 497.5 | Yeast Mot1 SUMO inactive
Cc1cccc(NS(=O)(=O)c2ccc3[nH]c(=O)cc(C(=O)O)c3c2)c1	SUMO Mot1 rescue 544 | Yeast Mot1 SUMO inactive
O=C(COC(=O)COc1cccc(F)c1)NCCC1=CCCCC1	none
CC1CCCC(C)N1CCCNC(=O)c1csc2c1CCCCC2 (stereo not given)	SUMO Mot1 rescue 459 | Yeast Mot1 SUMO inactive
Cc1c(C(=O)Nc2ccccc2)cnn1-c1ccccc1	none
Nc1ccc(CCNc2ncnc3c2ncn3[C@@H]2O[C@H](CO)[C@@H](O)[C@H]2O)cc1	none
CCC(C)NC(=O)CSc1nnc(-c2cc(-c3ccc(C)cc3)nc3ccccc23)n1N (stereo not given)	SUMO Mot1 rescue 971 | Yeast Mot1 SUMO inactive
O=C1c2ccccc2NC(c2cccs2)N1O (stereo not given)	none (no result: AHR activator, AI-2 QS mod, SUMO Mot1 rescue)
CCN(CC)CCNC(=S)N1CCn2c(nc3ccccc32)C1	none
CCCCC(=O)NC(=S)Nc1cccc(C(=O)O)c1	SUMO Mot1 rescue active | Yeast Mot1 SUMO inactive
Nn1c(SCC(=O)NC2CCS(=O)(=O)C2)nc2scc(-c3ccccc3)c2c1=O (stereo not given)	none (no result: AI-2 QS mod)
Cc1ccc(S(=O)(=O)NCC(C)n2cncn2)cc1 (stereo not given)	SUMO Mot1 rescue 532.6 | Yeast Mot1 SUMO inactive
C#CCN1C=C(C(=O)OCC)C(C)N(Cc2ccccc2I)S1(=O)=O (stereo not given)	none (no result: AHR activator, AI-2 QS mod, SUMO Mot1 rescue)
O=C(c1cccc(C(F)(F)F)c1)C1CCCN(C(=O)C2CCOCC2)C1 (stereo not given)	none
CC(C)c1ccc(NC(=O)COC(=O)c2cc(=O)[nH]c3ccccc23)cc1	none (no result: AI-2 QS mod)
C/C(=N\NC(=O)c1nnn(-c2nonc2N)c1CN(C)c1ccccc1)c1cccnc1	none
Cc1cc(C(=O)N2CCC2(C)C(=O)O)c(C)o1 (stereo not given)	none (no result: AHR activator, AI-2 QS mod, NR3A LBD binder, SUMO Mot1 rescue, NTR1 ag)
CC(=O)Nc1csc2ccccc12	none
